Hits are enriched below; roughly 5.3% of the tested compounds scored in any of these assays.
PfM18AAP inh-1 = blocks P. falciparum M18 aspartyl aminopeptidase | recombinant PfM18AAP, H-Glu-NHMec fluorogenic cleavage | inhibition, % at 7.35 µM | 290,000 compounds, 1.2% hits | AID 1822;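 active = inhibition above the campaign mean inhibition over all tested compounds plus 3 SD, cut at about 28% in these data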
ALR H2O2 inh = inhibitors of human sulfhydryl oxidase ALR; AID 485317; inhibition, % (test concentration not listed); P55789; 290,000 compounds, 3.8% hits; purified ALR, DTT oxidation, H2O2 HRP-luminol luminescence;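 active = mean replicate inhibition above about 79%, with every replicate also reaching it, limit read from the data; inconclusive = only one of the two criteria met; inactive = mean below limit and not every replicate reaching it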
Target sequence (P55789 whole entry, looked up): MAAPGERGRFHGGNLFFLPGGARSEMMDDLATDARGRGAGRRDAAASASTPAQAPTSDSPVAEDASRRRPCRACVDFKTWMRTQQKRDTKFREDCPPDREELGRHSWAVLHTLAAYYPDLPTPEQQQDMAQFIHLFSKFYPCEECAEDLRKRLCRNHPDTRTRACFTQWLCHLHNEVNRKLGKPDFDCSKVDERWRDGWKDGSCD
SUMO Mot1 rescue = blocks SUMOylation pathway, rescuing yeast Mot1-301 growth; S. cerevisiae Mot1-301 growth rescue, ATP luminescence, 38.5C; percent above DMSO median, 100 means doubled; growth rescue, % at 18.8 µM; 320,000 compounds, 1% hits; AID 2716;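 active = every valid replicate shows activation above 250% relative to neutral control wells; inactive = the rest, any valid replicate at or below 250%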
HIF activator = HIF pathway transcriptional activation; U2OS HRE-luciferase reporter, luminescence; normalized: DMSO 0%, desferrioxamine 100%; activation, % at 7.5 µM (by protocol); 300,000 compounds, 0.32% hits; AID 1910;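 active = mean activation of at least 10% of the iron chelator positive control signal, with at least half of replicates also reaching 10%; inconclusive = mean and replicate majority disagree about reaching 10%; inactive = mean and most replicates under 10%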
PfM18AAP inh-2 = PfM18AAP inhibition, confirmation; 2,400 compounds, 28% hits; shares compounds with PfM18AAP inh-1; recombinant PfM18AAP, H-Glu-NHMec fluorogenic cleavage; AID 2170; inhibition, % at 7.35 µM;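 active = mean inhibition over replicate wells above the hit cutoff set for the earlier primary screen, cut at about 29% in these data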
CTSL1 confirm = counter-screen for PFM18AAP inhibitors: confirmation of human cathepsin L inhibitors; shares compounds with PfM18AAP inh-1; purified cathepsin L1, Z-Leu-Arg-MCA fluorescence; inhibition, % at 5.96 µM; 2,400 tested, under 10 active; AID 2178;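 active = average inhibition across replicates above the hit cutoff set in the earlier primary screen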
Target sequence (P07711 whole entry, looked up): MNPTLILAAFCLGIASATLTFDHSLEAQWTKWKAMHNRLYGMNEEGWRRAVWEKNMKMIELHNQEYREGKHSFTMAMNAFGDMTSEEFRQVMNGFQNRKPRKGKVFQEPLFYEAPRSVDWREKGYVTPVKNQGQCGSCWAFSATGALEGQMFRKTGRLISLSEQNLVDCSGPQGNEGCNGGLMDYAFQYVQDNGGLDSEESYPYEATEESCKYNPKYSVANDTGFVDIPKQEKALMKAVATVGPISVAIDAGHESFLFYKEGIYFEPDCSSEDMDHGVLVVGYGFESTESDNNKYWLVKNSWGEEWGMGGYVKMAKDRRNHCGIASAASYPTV
A number is an active result; i = inactive; ? = inconclusive; nt = not tested or not shown.

SMILES	PfM18AAP inh-1	ALR H2O2 inh	SUMO Mot1 rescue	HIF activator	PfM18AAP inh-2	CTSL1 confirm
COc1ccc(C(C)C)cc1S(=O)(=O)Nc1ccncc1	37	i	i	i	i	i
O=C(CSCc1ccccc1)N1CCN(C(=O)c2ccco2)CC1	i	i	i	i	nt	nt
O=C(CN1C(=O)c2ccccc2C1=O)Oc1ccc(Cl)cc1	i	i	i	i	nt	nt
COC(CNC(=O)c1ccc2c(c1)ncn2-c1ccc(C)cc1C)OC	i	i	i	i	nt	nt
COc1ccc(-c2noc(CSc3nc(-c4ccccc4)cc(=O)[nH]3)n2)cc1	i	i	i	i	nt	nt
N#Cc1c(/N=C/c2cccs2)sc2c1CCCCC2	34	95	i	i	i	i
O=C(CSc1ncn[nH]1)Nc1c(Br)cc([N+](=O)[O-])cc1Br	49.8	i	i	i	i	i
N=c1sccn1CC(=O)Nc1cc(S(=O)(=O)N2CCCC2)ccc1Cl	i	i	i	i	nt	nt
Cc1sc(NC(=S)Nc2ccc(F)cc2)c(C(N)=O)c1C	47	i	i	i	i	i
CCOc1cc(/C=C2\CN(C)C/C(=C\c3ccc(O)c(OCC)c3)C2=O)ccc1O	44	nt	i	i	i	i
CC1CCN(C(=O)COC(=O)c2cc(Cl)c3c(c2)OCO3)CC1	nt	i	i	nt	nt	nt
CCOc1cccc2cc(-c3cn4cc(C)ccc4n3)c(=O)oc12	i	i	i	i	nt	nt
Cc1cc(C)n(-c2c(C)[nH]c3ccccc23)n1	i	i	i	i	nt	nt
Cc1ccc(NC(=O)CSc2sc3c(O)cc(=O)[nH]c3c2C#N)c(F)c1	i	i	i	i	nt	nt
CC(C)n1c(SCC(=O)Nc2nncs2)nnc1-c1ccco1	74	i	i	i	60	i
C=CCc1cccc(CNn2cnnc2)c1O	i	i	i	i	nt	nt
c1ccc2sc(NN=C3CCCCCC3)nc2c1	33	i	i	i	i	i
Cc1csc(NC(=O)c2nc(-c3ccccc3)n(-c3ccccc3)n2)n1	i	i	i	i	nt	nt
Cc1nc(C)c(C(=O)NNS(=O)(=O)c2ccccc2)s1	i	i	i	i	nt	nt
N#CCC(=O)Nc1ccc(C(=O)OCC(=O)N=c2sccn2Cc2ccccc2Cl)cc1	nt	i	i	i	nt	nt
Cc1ccc(N=C(NO)c2nonc2N)c(C)c1	33.8	i	i	i	i	i
O=C(N/N=C/c1ccc(O)c(O)c1)NC12CC3CC(CC(C3)C1)C2	47.7	99.3	i	i	i	i
COc1cnn(-c2ccccc2)c(=O)c1SCc1ccc(Cl)cc1Cl	36.1	97.8	i	i	i	i
Cc1ccc(-c2n[nH]c(=O)c3ccccc23)cc1S(N)(=O)=O	i	nt	i	i	nt	nt
COc1ccc2oc(=O)c(-c3nnc(NCc4ccco4)s3)cc2c1	39.6	i	i	i	i	i
SMILES	PfM18AAP inh-1	ALR H2O2 inh	SUMO Mot1 rescue	HIF activator	PfM18AAP inh-2	CTSL1 confirm
CC1(C)CC2(CC(c3ccccc3F)c3ccc(O)c(O)c3O2)NC(=S)N1 (stereo not given)	49.0	99.0	i	i	80.9	i
O=[N+]([O-])c1ccc(-c2ccc(/C=N/n3cnnc3)o2)c(Br)c1	50.9	i	i	i	i	i
CC1CCN(CCCn2c(=S)[nH]c3c(sc4ccccc43)c2=O)CC1	i	i	i	i	nt	nt
COc1cccc2cc(C(=O)NCCc3c[nH]c4ccccc34)c(=O)oc12	i	i	i	i	nt	nt
Cc1cccc(NC(=O)CSc2nc3[nH]ncc3c(=O)n2-c2ccccc2)c1	36	i	i	i	i	i
Cc1oc2c(O)c(O)ccc2c(=O)c1-c1cnn(-c2ccccc2)c1	31.7	99.7	i	i	i	i
CC1(C)O[C@@H]2[C@H](O1)[C@@H](COS(=O)(=O)O)O[C@H]2n1cc(Br)c(=O)[nH]c1=O	nt	i	i	nt	nt	nt
O=C(NNC(=S)NC(=O)c1ccccc1[N+](=O)[O-])c1ccccc1O	42.6	i	i	i	i	i
COc1ccc(/C=N/NC(=O)c2cc(O)c(O)c(O)c2)cc1Cn1cc([N+](=O)[O-])cn1	48.5	nt	nt	i	i	i
Cc1c(Cc2ccccc2)c(=O)oc2c(O)c(O)ccc12	47	nt	nt	i	i	i
COc1ccccc1NC(=O)C1Cc2ccccc2CN1C(=O)c1ccco1 (stereo not given)	i	nt	i	i	nt	nt
CC(=O)c1ccc(N2CCN(S(=O)(=O)c3ccc(-c4cc(C)no4)s3)CC2)cc1	i	i	i	i	nt	nt
Cc1ccc(/C(O)=C/c2nc3cc(C)ccc3oc2=O)cc1	39	i	i	i	i	i
COc1cc2ccccc2cc1C(=O)Nc1ccc(Cc2ccncc2)cc1	i	i	i	i	nt	nt
C=CCN=c1scc(C)n1/N=C/c1ccc(O)c(O)c1	57.3	98.8	i	i	40.3	i
CCOc1ccc(NC(=O)c2cccc(OC(=S)N3CCOCC3)c2)cc1	i	i	i	i	nt	nt
CCN1/C(=C\C(=S)Nc2ccccc2)Sc2ccccc21	40.9	nt	i	i	i	i
CCC(NC(=O)c1ccc2nc(Cc3ccc(OC)cc3)oc2c1)c1ccncc1 (stereo not given)	i	i	i	i	nt	nt
OCCN1CCN(C(=S)Nc2cccc(C(F)(F)F)c2)CC1	i	i	i	i	nt	nt
CCC1CCC2(CC1)NNC(=S)NN2	35.5	i	i	i	39.0	i
CC(NCC(=O)Nc1cc(S(=O)(=O)N2CCCCCC2)ccc1Cl)c1ccccc1 (stereo not given)	i	i	i	i	nt	nt
O=C(NC(=S)Nc1cccc(Cl)c1N1CCCCC1)c1ccco1	i	i	i	i	nt	nt
O=C(NNc1nc2c(F)cc(F)cc2s1)c1ccccc1	38.9	i	i	i	i	i
O=C1/C(=C/c2ccncc2)SC(=S)N1Nc1ccccc1	32	99	i	i	i	i
COc1ccc(C(=O)N/N=C/c2sc(N3CCOCC3)nc2-c2ccccc2)cc1OC	i	i	i	i	nt	nt
SMILES	PfM18AAP inh-1	ALR H2O2 inh	SUMO Mot1 rescue	HIF activator	PfM18AAP inh-2	CTSL1 confirm
COc1cc(C2C3=C(CC(C)(C)CC3=O)N(C)C3=C2C(=O)CC(C)(C)C3)ccc1O	34	i	i	i	i	i
CCC(C(=O)Nc1sc(C(N)=O)c(C)c1C(=O)OC)c1ccccc1 (stereo not given)	i	nt	i	nt	nt	nt
O=C(NC(=S)NNC(=O)c1ccccc1O)c1cccs1	44.0	i	i	i	i	i
Cc1ccc(C(=O)NC(=S)NNS(=O)(=O)c2ccc(C)cc2)cc1	40	97	i	?	i	i
Cc1nnc(SCc2ccc(F)cc2)n1NC/C=C/c1ccccc1	i	i	i	i	nt	nt
C[C@@H]1O[C@@H](O[C@H]2[C@H](O)[C@@H](O)[C@H](Oc3c(-c4ccc(O)cc4)oc4cc(O)cc(O)c4c3=O)O[C@@H]2CO)[C@H](O)[C@H](O)[C@H]1O	nt	i	i	nt	nt	nt
CCN1CCN(c2ncnc3sc(C)c(-c4ccccc4)c23)CC1	i	i	i	i	nt	nt
CCN(CC)S(=O)(=O)c1ccc(NN)nc1	44.6	i	i	i	41.2	i
Oc1ccc(/C=N/Nc2ccnc3cc(Cl)ccc23)c(O)c1O	49	i	i	i	i	i

Screening results (PubChem BioAssay)
